“And” between values parts separate entries of the source, which are not always exact repeats. Equal values may be shown once. Some compounds were tested as several samples or in several runs, with calls that do not always agree. The source made the active and inactive calls. The calls were made as follows: active = hit-call score of the fitted dose curve at least 0.9, where 1 is the maximum; inactive = score below 0.9.

As a reminder, the AC50 is the midpoint of the concentration-response curve, whichever way the signal moves.

Read-out in the assay: Macrophage colony-stimulating factor (MCSF), CSF1 (gene 1435)
The experiment in a line: BSK_hDFCGF_MCSF: BioMAP Diversity Plus: hDFCGF Assay for Macrophage colony-stimulating factor (MCSF) Biomarker Activity (AID 2283060). To be noted: primary human foreskin fibroblasts; actives raise or lower the signal. As for the experimental part:
BSK_hDFCGF is a cell-based, multiplexed-readout assay that uses foreskin fibroblast, a human skin primary cell, with measurements taken at 24 hours after chemical dosing in a 96-well plate.BSK_hDFCGF_MCSF is an assay component measured in the BSK_hDFCGF assay. It measures M-CSF antibody related to regulation of gene expression using ELISA technology.Data from the assay component BSK_hDFCGF_MCSF was analyzed into 1 assay endpoint. This assay endpoint, BSK_hDFCGF_MCSF, was analyzed with bidirectional fitting relative to DMSO as the negative control and baseline of activity. Using a type of binding reporter, gain or loss-of-signal activity can be used to understand changes in the signaling as they relate to the gene CSF1. Furthermore, this assay endpoint can be referred to as a primary readout, because this assay has produced multiple assay endpoints where this one serves a signaling function. To generalize the intended target to other relatable targets, this assay endpoint is annotated to the cytokine intended target family, where the subfamily is colony stimulating factor.
The levels of cell surface (or secreted, indicated by the prefix "s") biomarker endpoints were measured by ELISA. Overt cytotoxicity to cells in confluent adherent cultures (all systems other than the BT system) was assessed by measuring total protein levels using sulforhodamine B (SRB) staining in parallel cultures at the time of biomarker measurements, indicated as SRB endpoints. For proliferation assays for adherent cell types, individual cell types are cultured at sub-confluence and relative cell numbers quantified by SRB staining at time points optimized for each system (48 h: 3C and CASM3C systems; 72 h: BT and HDF3CGF systems; 96 h: SAg system). SRB was performed by staining cells with 0.1% SRB after fixation with 10% TCA and reading wells at 560 nm.Viability and proliferation of PBMC (T cells) was quantified by Alamar Blue reduction for the SAg and BT systems. For PBMC viability (referred to as PBMC Cytotoxicity within the assay endpoint names), cells were plated (75,000/well in a 96-well plate) and then chemical samples added for 1 h before addition of activators, SEB and TSST-1 (20 ng/mL final concentration each). Cells were incubated for 90 h. Then, Alamar Blue (20 uL/well) (Invitrogen, Cat DAL1100) was added for 6 h, and the plates were read with a fluorescence microplate reader at 546/580 nm (excitation/emission). For PBMC proliferation, cells were plated and activated as above but incubated for only 16 h prior to addition of Alamar Blue. Plates were read after 6 h.
As to `CCOc1cc(Oc2ccc(C(F)(F)F)cc2Cl)ccc1[N+](=O)[O-]`, the AC50 was 6.77 µM (active).

With `CCc1nn(C)c(C(=O)NCc2ccc(C(C)(C)C)cc2)c1Cl`, the AC50 is 23.9 µM (active).

For the molecule `COc1nc(C)nc(NC(=O)NS(=O)(=O)c2ccccc2Cl)n1`, the result was inactive.

Regarding `COP(=S)(OC)Oc1nc(Cl)c(Cl)cc1Cl`, the AC50 is 30 µM (active).

Consider `CCCC1COC(Cn2cncn2)(c2ccc(Cl)cc2Cl)O1` (stereo not given), for which the result was inactive.

In the case of `COC(=O)c1ccccc1C(=O)OC`, the result was inactive.

Turning to `CON(C)C(=O)Nc1ccc(Cl)c(Cl)c1`, the result was inactive.

For `CN(C)C(=S)SSC(=S)N(C)C`, the AC50 is 4.39 µM (active).

Consider `CO/C=C(/C(=O)OC)c1ccccc1Oc1cc(Oc2ccccc2C#N)ncn1`, for which the result was inactive.

On to `CCCCOC(=O)c1ccccc1C(=O)OCCCC`, for which the AC50 is 12 µM (active) and the outcome was inactive.

Consider `Cc1ccc(-c2c(Cl)nc(C#N)n2S(=O)(=O)N(C)C)cc1`, for which the AC50 is 14.3 µM (active).

`CCNc1nc(Cl)nc(NCC)n1`: the result was inactive.

In the case of `COC(=O)C(C)Oc1ccc(Oc2ccc(Cl)cc2Cl)cc1` (stereo not given), the outcome was inactive.

With `O=C(Nc1ccccc1)Nc1ccnc(Cl)c1`, the result was inactive.

As for `CC(C)(C)c1ccc(CSc2cnn(C(C)(C)C)c(=O)c2Cl)cc1`, the AC50 is 7.69 µM (active).

On to `CCOC(=O)CC(SP(=S)(OC)OC)C(=O)OCC` (stereo not given), for which the outcome was inactive.

As for `Cc1c(F)c(F)c(COC(=O)C2C(/C=C(\Cl)C(F)(F)F)C2(C)C)c(F)c1F` (stereo not given), the AC50 was 3.03 µM (active).

Take `CNC(=O)ON=CC(C)(C)SC`: the result was inactive.

Consider `CCOC(=O)C(Cl)Cc1cc(-n2nc(C)n(C(F)F)c2=O)c(F)cc1Cl` (stereo not given), for which the result was inactive.

In the case of `COc1cnc(OC)n2nc(NS(=O)(=O)c3c(OCC(F)F)cccc3C(F)(F)F)nc12`, the result was inactive.

Regarding `C=CC1(C)OC(=O)N(c2cc(Cl)cc(Cl)c2)C1=O` (stereo not given), the result was inactive.

Take `CC1=C(C(=O)Nc2ccccc2)SCCO1`: the outcome was inactive.

As for `N#Cc1cc(Br)c(O)c(Br)c1`, the outcome was inactive.

For `CCNc1nc(Cl)nc(NC(C)C)n1`, the result was inactive.

On to `CC(C)C1(C)N=C(c2nc3ccccc3cc2C(=O)O)NC1=O` (stereo not given), for which the result was inactive.

Consider `CNC(=S)S`, for which the result was inactive.

In the case of `CCCCNC(=O)OCC#CI`, the AC50 was 5.14 µM (active) and 9.67 µM (active).

In the case of `Cc1cc(Cl)ccc1OCC(=O)O`, the outcome was inactive.

Take `CCCN(CCC)c1c([N+](=O)[O-])cc(S(N)(=O)=O)cc1[N+](=O)[O-]`: the result was inactive; the AC50 is 32.9 µM (active) and 30.5 µM (active) and 31.2 µM (active).

Take `COc1nc(NC(C)C)nc(NC(C)C)n1`: the outcome was inactive.

As for `O=C(O)COc1nc(Cl)c(Cl)cc1Cl`, the result was inactive.

For `OC(c1ccc(Cl)cc1)(c1cncnc1)c1ccccc1Cl` (stereo not given), the outcome was inactive.

Turning to `CCOP(=S)(OCC)SCn1c(=O)oc2cc(Cl)ccc21`, the AC50 is 14.3 µM (active).

As for `CCCCNC(=O)n1c(NC(=O)OC)nc2ccccc21`, the result was inactive.

As to `N#CC(CCc1ccc(Cl)cc1)(Cn1cncn1)c1ccccc1` (stereo not given), the outcome was inactive.

On to `C=CCC1=C(C)[C@@H](OC(=O)[C@@H]2[C@@H](C=C(C)C)C2(C)C)CC1=O`, for which the AC50 was 32.2 µM (active).

With `COc1ccc(C(c2ccc(OC)cc2)C(Cl)(Cl)Cl)cc1`, the AC50 was 9.16 µM (active).

Turning to `CS/C(C)=N/OC(=O)N(C)SN(C)C(=O)O/N=C(\C)SC`, the outcome was inactive.

Values taken from PubChem BioAssay (EPA / NIEHS).
